# Laboratory results as given in paper PMC7862700, “An all-to-all approach to the identification of sequence-specific readers for epigenetic DNA modifications on cytosine”.
# Assays:
# Experiment in all cases: DAPPL (digital affinity profiling via proximity ligation, sequencing); 10 mM Tris-HCl pH 7.5, 50 mM NaCl, 1 mM DTT, 4% glycerol, room temperature, 30 min; GST-TFs on glutathione beads, 16-mer random dsDNA library, 0.1% formaldehyde crosslink after washing; high values mean tight binding
# FLI1 = target: T1, FLI1 (Homo sapiens, UniProt Q01543 1-452); conditions: protein: recombinant; tags: N-terminal GST; dsDNA, one strand shown
# T1 sequence: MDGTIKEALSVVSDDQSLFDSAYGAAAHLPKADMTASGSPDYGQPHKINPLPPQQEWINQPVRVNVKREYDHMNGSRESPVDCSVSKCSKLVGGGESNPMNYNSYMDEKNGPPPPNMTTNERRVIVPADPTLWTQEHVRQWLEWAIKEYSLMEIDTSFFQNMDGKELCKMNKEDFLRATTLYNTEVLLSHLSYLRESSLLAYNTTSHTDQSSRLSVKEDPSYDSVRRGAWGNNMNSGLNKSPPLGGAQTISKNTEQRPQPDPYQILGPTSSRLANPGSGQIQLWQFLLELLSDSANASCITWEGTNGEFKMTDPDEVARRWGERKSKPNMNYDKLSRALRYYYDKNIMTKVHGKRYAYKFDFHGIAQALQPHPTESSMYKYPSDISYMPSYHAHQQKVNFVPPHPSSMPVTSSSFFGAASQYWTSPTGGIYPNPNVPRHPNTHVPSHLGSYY
# How it was run: (§1)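 GST fusions of human transcription factors were expressed in yeast and captured with glutathione beads. Once given DNA barcodes and pooled alongside a tag-only sample, they were incubated for 30 min at room temperature with 200 nmole of a random double-stranded 16-mer DNA library in Tris/NaCl/DTT/glycerol buffer, then washed, crosslinked (0.1% formaldehyde), proximity-ligated, PCR-amplified and sequenced on an Illumina NextSeq500. The binding signal of each hexamer is its read frequency for a factor divided by its frequency for the tag-only sample.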
# ELK1 = target: T2, ELK1 (Homo sapiens, UniProt P19419 1-428); conditions: protein: recombinant; tags: N-terminal GST; dsDNA, one strand shown
# T2 sequence: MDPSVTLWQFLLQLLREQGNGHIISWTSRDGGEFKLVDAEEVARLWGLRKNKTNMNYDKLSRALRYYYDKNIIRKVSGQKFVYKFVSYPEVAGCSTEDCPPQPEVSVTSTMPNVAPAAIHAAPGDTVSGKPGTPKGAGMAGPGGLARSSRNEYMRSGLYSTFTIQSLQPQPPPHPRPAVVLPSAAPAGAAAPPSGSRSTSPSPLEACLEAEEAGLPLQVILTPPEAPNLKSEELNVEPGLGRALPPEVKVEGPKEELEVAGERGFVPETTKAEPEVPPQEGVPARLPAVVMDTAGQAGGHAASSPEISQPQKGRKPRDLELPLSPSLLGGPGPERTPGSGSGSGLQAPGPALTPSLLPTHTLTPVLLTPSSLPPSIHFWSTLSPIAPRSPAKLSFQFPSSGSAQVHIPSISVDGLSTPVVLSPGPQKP
# How it was run: as §1
# GABPA = target: T3, GABPA (Homo sapiens, UniProt Q06546 1-454); conditions: protein: recombinant; tags: N-terminal GST; dsDNA, one strand shown
# T3 sequence: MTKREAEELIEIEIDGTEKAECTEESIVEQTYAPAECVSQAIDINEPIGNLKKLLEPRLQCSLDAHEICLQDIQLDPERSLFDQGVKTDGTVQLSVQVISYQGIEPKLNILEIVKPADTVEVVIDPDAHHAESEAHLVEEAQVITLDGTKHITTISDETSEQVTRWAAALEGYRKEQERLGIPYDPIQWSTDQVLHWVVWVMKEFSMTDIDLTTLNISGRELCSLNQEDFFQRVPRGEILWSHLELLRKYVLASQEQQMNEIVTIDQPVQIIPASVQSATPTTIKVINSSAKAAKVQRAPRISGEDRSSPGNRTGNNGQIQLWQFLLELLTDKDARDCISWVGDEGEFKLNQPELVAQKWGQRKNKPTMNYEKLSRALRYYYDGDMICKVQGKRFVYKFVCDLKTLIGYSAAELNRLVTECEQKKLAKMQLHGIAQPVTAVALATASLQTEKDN
# How it was run: as §1
# ERG = target: T4, ERG (Homo sapiens, UniProt P11308 1-479); conditions: protein: recombinant; tags: N-terminal GST; dsDNA, one strand shown
# T4 sequence: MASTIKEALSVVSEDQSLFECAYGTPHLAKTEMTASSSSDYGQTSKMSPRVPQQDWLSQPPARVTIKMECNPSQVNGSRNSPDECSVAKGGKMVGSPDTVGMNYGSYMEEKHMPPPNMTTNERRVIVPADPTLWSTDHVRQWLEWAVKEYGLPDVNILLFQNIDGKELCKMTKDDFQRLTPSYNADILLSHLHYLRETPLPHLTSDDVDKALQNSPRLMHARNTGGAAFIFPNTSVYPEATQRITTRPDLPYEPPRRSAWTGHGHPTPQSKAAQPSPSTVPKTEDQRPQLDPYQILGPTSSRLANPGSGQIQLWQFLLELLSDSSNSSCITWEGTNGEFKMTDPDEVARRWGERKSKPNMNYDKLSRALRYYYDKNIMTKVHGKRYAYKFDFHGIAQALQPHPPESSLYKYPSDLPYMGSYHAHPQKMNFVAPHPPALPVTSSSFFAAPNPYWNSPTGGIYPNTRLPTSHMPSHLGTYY
# How it was run: as §1
# ELF1 = ELF1 (Homo sapiens, UniProt P32519 1-619); conditions: protein: recombinant; tags: N-terminal GST; dsDNA, one strand shown
# Sequence of ELF1 (P32519 whole entry): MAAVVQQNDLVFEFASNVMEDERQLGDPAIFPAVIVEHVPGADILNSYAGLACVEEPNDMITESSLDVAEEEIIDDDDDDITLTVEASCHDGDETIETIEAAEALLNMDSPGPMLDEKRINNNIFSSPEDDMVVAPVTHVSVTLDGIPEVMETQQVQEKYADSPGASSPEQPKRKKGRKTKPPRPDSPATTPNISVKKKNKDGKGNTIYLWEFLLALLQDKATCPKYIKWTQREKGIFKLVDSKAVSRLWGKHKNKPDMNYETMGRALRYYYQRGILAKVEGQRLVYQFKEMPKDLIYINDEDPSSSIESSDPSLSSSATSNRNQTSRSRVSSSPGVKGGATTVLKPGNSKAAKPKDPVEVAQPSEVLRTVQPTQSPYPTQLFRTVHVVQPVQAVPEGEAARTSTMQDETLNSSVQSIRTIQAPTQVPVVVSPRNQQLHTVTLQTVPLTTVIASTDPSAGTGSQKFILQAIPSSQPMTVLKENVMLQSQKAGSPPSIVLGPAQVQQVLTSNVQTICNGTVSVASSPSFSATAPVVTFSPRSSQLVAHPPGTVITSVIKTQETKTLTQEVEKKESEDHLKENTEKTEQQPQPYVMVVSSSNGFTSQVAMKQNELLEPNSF
# How it was run: as §1
# EHF = target: T5, EHF (Homo sapiens, UniProt Q9NZC4 1-300); conditions: protein: recombinant; tags: N-terminal GST; dsDNA, one strand shown
# T5 sequence: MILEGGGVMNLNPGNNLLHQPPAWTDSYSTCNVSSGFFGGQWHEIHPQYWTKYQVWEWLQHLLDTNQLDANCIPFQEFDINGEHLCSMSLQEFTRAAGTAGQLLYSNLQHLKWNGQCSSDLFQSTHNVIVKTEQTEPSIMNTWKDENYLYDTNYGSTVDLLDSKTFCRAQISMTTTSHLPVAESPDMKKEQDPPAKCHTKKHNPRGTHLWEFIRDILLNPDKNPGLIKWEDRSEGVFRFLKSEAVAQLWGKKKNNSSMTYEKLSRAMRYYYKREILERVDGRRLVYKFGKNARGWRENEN
# How it was run: as §1
# SPI1 = SPI1 (Homo sapiens, UniProt P17947 1-270); conditions: protein: recombinant; tags: N-terminal GST; dsDNA, one strand shown
# How it was run: as §1
# SPIB = SPIB (Homo sapiens, UniProt Q01892 1-262); conditions: protein: recombinant; tags: N-terminal GST; dsDNA, one strand shown
# Sequence of SPIB (Q01892 whole entry): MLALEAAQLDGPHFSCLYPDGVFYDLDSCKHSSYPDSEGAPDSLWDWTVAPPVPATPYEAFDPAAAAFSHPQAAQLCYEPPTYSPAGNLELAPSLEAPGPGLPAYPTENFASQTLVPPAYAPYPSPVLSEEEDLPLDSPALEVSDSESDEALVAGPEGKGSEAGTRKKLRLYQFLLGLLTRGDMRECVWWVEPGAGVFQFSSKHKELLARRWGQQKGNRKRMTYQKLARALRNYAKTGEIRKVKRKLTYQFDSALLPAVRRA
# How it was run: as §1
# ELK3 = target: T6, ELK3 (Homo sapiens, UniProt P41970 1-407); conditions: protein: recombinant; tags: N-terminal GST; dsDNA, one strand shown
# T6 sequence: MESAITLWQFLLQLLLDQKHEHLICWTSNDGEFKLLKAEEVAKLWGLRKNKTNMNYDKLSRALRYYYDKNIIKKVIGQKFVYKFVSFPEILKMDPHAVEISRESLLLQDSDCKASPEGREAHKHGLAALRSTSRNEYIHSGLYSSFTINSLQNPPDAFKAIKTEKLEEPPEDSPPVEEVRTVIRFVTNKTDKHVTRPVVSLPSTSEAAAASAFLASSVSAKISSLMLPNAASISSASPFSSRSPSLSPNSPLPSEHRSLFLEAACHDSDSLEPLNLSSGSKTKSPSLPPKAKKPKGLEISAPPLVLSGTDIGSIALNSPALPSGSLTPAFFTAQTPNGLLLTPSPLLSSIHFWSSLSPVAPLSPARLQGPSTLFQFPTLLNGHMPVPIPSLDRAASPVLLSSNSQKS
# How it was run: as §1
# FEV = target: T7, FEV (Homo sapiens, UniProt Q99581 1-238); conditions: protein: recombinant; tags: N-terminal GST; dsDNA, one strand shown
# T7 sequence: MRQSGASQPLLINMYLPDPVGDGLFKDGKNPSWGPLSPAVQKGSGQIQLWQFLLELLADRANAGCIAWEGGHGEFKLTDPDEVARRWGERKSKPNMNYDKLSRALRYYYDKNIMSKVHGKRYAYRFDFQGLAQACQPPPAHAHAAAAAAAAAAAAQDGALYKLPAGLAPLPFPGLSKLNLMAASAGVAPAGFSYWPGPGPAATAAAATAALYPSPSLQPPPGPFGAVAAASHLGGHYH
# How it was run: as §1
# ETV5 = ETV5 (Homo sapiens, UniProt P41161 1-510); conditions: protein: recombinant; tags: N-terminal GST; dsDNA, one strand shown
# Sequence of ETV5 (P41161 whole entry): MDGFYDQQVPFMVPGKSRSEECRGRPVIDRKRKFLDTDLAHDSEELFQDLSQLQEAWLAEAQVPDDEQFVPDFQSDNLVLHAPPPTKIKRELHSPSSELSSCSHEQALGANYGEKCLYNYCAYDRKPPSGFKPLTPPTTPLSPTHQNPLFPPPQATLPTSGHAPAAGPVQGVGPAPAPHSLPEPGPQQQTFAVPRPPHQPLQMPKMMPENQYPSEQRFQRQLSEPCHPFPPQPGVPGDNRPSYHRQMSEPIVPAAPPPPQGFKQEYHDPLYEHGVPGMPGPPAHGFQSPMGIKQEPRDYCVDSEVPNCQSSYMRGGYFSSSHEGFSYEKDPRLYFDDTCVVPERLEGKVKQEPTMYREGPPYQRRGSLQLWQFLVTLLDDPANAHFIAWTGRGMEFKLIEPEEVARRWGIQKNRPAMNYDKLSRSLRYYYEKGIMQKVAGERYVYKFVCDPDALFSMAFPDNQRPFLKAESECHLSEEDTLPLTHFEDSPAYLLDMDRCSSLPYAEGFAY
# How it was run: as §1
# HSF1 = HSF1 (Homo sapiens, UniProt Q00613 1-529); conditions: protein: recombinant; tags: N-terminal GST; chain copies: 3; dsDNA, one strand shown
# Sequence of HSF1 (Q00613 whole entry): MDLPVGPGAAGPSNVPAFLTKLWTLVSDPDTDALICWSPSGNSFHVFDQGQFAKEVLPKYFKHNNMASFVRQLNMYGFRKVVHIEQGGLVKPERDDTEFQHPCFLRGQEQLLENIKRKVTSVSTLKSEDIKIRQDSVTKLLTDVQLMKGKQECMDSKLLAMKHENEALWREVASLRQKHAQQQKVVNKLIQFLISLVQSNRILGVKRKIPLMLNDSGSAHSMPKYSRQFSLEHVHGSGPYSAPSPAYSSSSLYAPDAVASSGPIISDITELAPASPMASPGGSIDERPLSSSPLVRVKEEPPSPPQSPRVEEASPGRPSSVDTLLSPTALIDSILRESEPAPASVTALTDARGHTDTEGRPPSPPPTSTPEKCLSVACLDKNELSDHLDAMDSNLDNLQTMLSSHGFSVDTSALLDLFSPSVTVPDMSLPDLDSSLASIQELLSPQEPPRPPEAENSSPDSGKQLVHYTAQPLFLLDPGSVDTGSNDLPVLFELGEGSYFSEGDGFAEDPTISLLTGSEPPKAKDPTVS
# How it was run: as §1
# SPIC = target: T8, SPIC (Homo sapiens, UniProt Q8N5J4 1-248); conditions: protein: recombinant; tags: N-terminal GST; dsDNA, one strand shown
# T8 sequence: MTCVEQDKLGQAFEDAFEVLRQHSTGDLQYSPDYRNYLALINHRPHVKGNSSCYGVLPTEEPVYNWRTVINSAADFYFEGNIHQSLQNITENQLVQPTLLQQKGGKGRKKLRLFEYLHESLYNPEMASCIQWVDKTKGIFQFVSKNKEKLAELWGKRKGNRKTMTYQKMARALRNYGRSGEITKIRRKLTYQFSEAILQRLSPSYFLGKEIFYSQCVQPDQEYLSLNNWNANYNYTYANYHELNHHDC
# How it was run: as §1
# ELF4 = ELF4 (Homo sapiens, UniProt Q99607 1-663); conditions: protein: recombinant; tags: N-terminal GST; dsDNA, one strand shown
# Sequence of ELF4 (Q99607 whole entry): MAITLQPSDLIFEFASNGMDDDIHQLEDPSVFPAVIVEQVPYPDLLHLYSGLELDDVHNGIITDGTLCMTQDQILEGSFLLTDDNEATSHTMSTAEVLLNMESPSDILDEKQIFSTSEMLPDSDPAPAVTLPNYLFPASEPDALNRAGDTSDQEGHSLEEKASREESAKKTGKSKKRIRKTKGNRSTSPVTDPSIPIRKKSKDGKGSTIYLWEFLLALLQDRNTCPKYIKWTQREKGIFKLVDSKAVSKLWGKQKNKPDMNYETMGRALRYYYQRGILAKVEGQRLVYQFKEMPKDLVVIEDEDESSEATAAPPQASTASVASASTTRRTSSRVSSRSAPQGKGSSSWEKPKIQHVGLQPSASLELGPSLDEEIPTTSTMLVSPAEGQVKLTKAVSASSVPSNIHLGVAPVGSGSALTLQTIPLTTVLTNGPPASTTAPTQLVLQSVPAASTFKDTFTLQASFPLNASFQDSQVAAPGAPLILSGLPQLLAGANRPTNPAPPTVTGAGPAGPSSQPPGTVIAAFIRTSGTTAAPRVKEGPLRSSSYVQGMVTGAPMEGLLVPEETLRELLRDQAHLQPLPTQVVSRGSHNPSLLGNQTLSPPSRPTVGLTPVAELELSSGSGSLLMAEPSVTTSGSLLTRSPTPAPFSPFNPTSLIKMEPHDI
# How it was run: as §1
# ELK4 = target: T9, ELK4 (Homo sapiens, UniProt P28324-2 1-405); conditions: protein: recombinant; tags: N-terminal GST; dsDNA, one strand shown
# T9 sequence: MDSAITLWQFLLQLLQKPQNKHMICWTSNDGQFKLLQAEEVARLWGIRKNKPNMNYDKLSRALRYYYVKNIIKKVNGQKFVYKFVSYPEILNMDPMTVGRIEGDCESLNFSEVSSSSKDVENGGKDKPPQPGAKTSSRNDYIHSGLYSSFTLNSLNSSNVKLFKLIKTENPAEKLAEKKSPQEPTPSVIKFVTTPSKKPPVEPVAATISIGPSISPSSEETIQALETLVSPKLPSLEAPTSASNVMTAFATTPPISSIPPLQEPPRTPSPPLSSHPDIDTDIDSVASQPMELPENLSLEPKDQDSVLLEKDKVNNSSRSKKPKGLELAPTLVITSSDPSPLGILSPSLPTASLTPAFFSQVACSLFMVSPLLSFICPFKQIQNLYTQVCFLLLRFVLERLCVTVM
# How it was run: as §1
# ETV2 = target: T10, ETV2 (Homo sapiens, UniProt O00321 1-342); conditions: protein: recombinant; tags: N-terminal GST; dsDNA, one strand shown
# T10 sequence: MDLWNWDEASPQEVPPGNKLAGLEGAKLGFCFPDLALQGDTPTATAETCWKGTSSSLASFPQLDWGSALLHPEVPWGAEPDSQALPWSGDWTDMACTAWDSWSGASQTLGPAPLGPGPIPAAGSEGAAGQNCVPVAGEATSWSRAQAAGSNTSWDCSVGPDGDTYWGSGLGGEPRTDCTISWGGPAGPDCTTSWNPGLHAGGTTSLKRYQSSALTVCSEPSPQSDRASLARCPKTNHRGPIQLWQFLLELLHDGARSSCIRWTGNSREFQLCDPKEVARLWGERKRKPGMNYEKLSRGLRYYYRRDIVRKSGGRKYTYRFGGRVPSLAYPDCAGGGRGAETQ
# How it was run: as §1
# ELF3 = target: T11, ELF3 (Homo sapiens, UniProt P78545 1-371); conditions: protein: recombinant; tags: N-terminal GST; dsDNA, one strand shown
# T11 sequence: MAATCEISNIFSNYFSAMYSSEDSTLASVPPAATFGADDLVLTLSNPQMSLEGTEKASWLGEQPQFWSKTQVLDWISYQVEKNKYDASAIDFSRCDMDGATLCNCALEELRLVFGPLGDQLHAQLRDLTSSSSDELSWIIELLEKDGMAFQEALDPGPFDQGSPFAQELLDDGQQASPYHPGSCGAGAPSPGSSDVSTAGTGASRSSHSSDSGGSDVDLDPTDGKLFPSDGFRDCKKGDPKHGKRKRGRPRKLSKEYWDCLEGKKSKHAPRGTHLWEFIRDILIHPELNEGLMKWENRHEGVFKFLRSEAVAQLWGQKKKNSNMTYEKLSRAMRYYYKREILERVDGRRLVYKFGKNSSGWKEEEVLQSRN
# How it was run: as §1
# CRX = CRX (Homo sapiens, UniProt O43186 1-299); conditions: protein: recombinant; tags: N-terminal GST; dsDNA, one strand shown
# Sequence of CRX (O43186 whole entry): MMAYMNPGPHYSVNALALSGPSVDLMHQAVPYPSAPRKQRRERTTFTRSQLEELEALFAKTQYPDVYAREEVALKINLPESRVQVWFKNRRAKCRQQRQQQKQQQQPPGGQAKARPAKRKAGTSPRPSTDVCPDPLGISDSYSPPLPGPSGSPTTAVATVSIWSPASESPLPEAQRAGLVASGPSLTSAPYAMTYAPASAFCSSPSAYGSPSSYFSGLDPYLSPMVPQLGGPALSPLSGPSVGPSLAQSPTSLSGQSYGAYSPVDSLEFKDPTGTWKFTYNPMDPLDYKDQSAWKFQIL
# How it was run: as §1
# ETV1 = ETV1 (Homo sapiens, UniProt P50549 1-477); conditions: protein: recombinant; tags: N-terminal GST; dsDNA, one strand shown
# Sequence of ETV1 (P50549 whole entry): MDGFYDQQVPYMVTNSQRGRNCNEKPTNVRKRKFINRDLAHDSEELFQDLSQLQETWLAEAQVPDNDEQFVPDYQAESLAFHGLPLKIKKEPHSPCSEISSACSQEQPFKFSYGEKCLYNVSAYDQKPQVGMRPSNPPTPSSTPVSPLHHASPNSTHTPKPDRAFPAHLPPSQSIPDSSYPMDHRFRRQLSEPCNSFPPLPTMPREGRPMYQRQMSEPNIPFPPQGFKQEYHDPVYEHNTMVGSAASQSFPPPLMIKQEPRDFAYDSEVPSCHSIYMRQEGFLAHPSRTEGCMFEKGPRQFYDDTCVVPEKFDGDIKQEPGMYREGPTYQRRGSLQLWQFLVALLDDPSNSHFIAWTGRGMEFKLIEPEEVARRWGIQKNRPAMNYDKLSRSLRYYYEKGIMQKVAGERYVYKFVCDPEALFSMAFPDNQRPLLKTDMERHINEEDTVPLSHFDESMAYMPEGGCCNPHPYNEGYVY
# How it was run: as §1
sequence,measurement,setting,value
ACTCTC,binding signal,FLI1,"1.5 fold enrichment (6-mer frequency, TF over GST control)"
same,binding signal,ELK1,"1.59 fold enrichment (6-mer frequency, TF over GST control)"
same,binding signal,GABPA,"1.41 fold enrichment (6-mer frequency, TF over GST control)"
same,binding signal,ERG,"1.47 fold enrichment (6-mer frequency, TF over GST control)"
same,binding signal,ELF1,"1.55 fold enrichment (6-mer frequency, TF over GST control)"
same,binding signal,EHF,"1.47 fold enrichment (6-mer frequency, TF over GST control)"
same,binding signal,SPI1,"1.49 fold enrichment (6-mer frequency, TF over GST control)"
same,binding signal,SPIB,"1.47 fold enrichment (6-mer frequency, TF over GST control)"
same,binding signal,ELK3,"1.44 fold enrichment (6-mer frequency, TF over GST control)"
same,binding signal,FEV,"1.42 fold enrichment (6-mer frequency, TF over GST control)"
same,binding signal,ETV5,"1.42 fold enrichment (6-mer frequency, TF over GST control)"
same,binding signal,HSF1,"1.55 fold enrichment (6-mer frequency, TF over GST control)"
same,binding signal,SPIC,"1.47 fold enrichment (6-mer frequency, TF over GST control)"
same,binding signal,ELF4,"1.49 fold enrichment (6-mer frequency, TF over GST control)"
same,binding signal,ELK4,"1.55 fold enrichment (6-mer frequency, TF over GST control)"
same,binding signal,ETV2,"1.39 fold enrichment (6-mer frequency, TF over GST control)"
same,binding signal,ELF3,"1.88 fold enrichment (6-mer frequency, TF over GST control)"
same,binding signal,CRX,"1.31 fold enrichment (6-mer frequency, TF over GST control)"
same,binding signal,ETV1,"1.53 fold enrichment (6-mer frequency, TF over GST control)"
